The text below walks through data of PubChem BioAssay (NCI).

Test systems include DU-145 prostate; K-562 leukemia; MALME-3M melanoma; MDA-MB-231 breast; RXF 393 renal; SF-268 CNS; SF-295 CNS; SF-539 CNS; UACC-257 melanoma; M14 melanoma.
What all share (assay): NCI-60 one-dose screen, 48 h (100 = growth as untreated, 0 = no growth, -100 = all killed)
What all share (conditions): 10 µM unless noted

Values joined by “and” are separate entries in the source; they are usually repeats but may differ in a detail not shown here. Equal values may be shown once. About 83,000 compounds went through this panel and 20% of them were active in at least one assay; those are over-represented in the sample as a whole.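 How to read the values: 0–100, growth inhibition (40 = 60% inhibited); 0, no net growth; -100 to 0, cell death (-40 = 40% of starting cells died; -100 = all dead).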 Values without a mark were called inactive. Active and inactive are the calls of the source. The calls were made as follows: active = growth percent below 10; inactive = the rest.

For the molecule `Nc1nc2c(s1)CCc1cn(S(=O)(=O)c3ccccc3)cc1-2`, the growth in the test on DU-145 prostate is 100% and 114%; in the test on K-562 leukemia, 88.6% and 88.2%; in the test with MALME-3M melanoma, 107% and 98%; in the test on MDA-MB-231 breast, 80.5% and 112%; in the test on RXF 393 renal, 100% and 110%; with SF-268 CNS, 80.6% and 97.7%. Also, the growth in the test on SF-295 CNS is 94.6% and 106%; with SF-539 CNS, 90.9% and 97.8%; in the test on UACC-257 melanoma, 86.6% and 112%; with M14 melanoma, 90.4% and 101%.
With `COc1ccc(-c2nc(Cl)c3c(C)nn(-c4ccc(F)cc4)c3n2)cc1`, the growth is 111% in the test with DU-145 prostate; 100% in the test with K-562 leukemia; 115% in the test with MALME-3M melanoma; 106% with MDA-MB-231 breast; 122% with RXF 393 renal; 106% in the test on SF-268 CNS. Further, the growth was 107% in the test on SF-295 CNS, 111% with SF-539 CNS, 91.9% in the test with UACC-257 melanoma and 100% in the test on M14 melanoma.
On to `Nc1ncnc2c1C(c1ccc([N+](=O)[O-])cc1)c1sc3c(F)cccc3c1O2` (stereo not given), for which the growth in the test on DU-145 prostate was 93.1%; in the test on K-562 leukemia, 83.4%; with MALME-3M melanoma it was 104%; with MDA-MB-231 breast it was 84.4%; in the test on RXF 393 renal it was 101%; with SF-268 CNS, 98.7%. Also, the growth in the test with SF-295 CNS is 106%; with SF-539 CNS, 96%; in the test on UACC-257 melanoma, 121%; with M14 melanoma, 112%.
As to `COc1ccc2c(c1)CC[C@@H]1[C@@H]2CC[C@]2(C)C3C(=CCC4C(=O)N(c5ccccc5)C(=O)C43)C[C@@H]12` (stereo not given in full), the growth in the test with DU-145 prostate was 114%; in the test on K-562 leukemia, 76.9%; in the test on MALME-3M melanoma it was 96.1%; with MDA-MB-231 breast it was 86.6%; with RXF 393 renal it was 93.7%; with SF-268 CNS, 94.1%. For the same molecule, the growth was 96.4% in the test on SF-295 CNS, 96.7% in the test on SF-539 CNS, 86.1% with UACC-257 melanoma and 89.4% in the test on M14 melanoma.
With `Cc1cc2nc(C(Cl)Cl)nc(-c3ccc(Cl)cc3)n2n1`, the growth in the test on DU-145 prostate is -3.35% (active); with K-562 leukemia it was 12.2%; in the test on MALME-3M melanoma, -16.5% (active); in the test with MDA-MB-231 breast, -2.03% (active); in the test with RXF 393 renal it was -74.4% (active); in the test on SF-268 CNS, 7.03% (active). In addition, the growth with SF-295 CNS was 2.71% (active); with SF-539 CNS, 3.16% (active); in the test on UACC-257 melanoma it was 30.9%; with M14 melanoma it was -20.3% (active).
Regarding `C=C1CC[C@@H]2[C@](C)(COC(C)=O)[C@H](OC(C)=O)CC[C@@]2(C)[C@@H]1CC(Nc1ccc(S(=O)(=O)Nc2nccs2)cc1)C1=CCOC1=O` (stereo not given in full), the growth with DU-145 prostate was 22.3%; with K-562 leukemia, 3.4% (active); with MALME-3M melanoma it was 0.4% (active); with MDA-MB-231 breast it was 5.69% (active); with RXF 393 renal, -50.6% (active); with SF-268 CNS, 21.3%. Besides, the growth with SF-295 CNS was 73%; with SF-539 CNS it was -67.1% (active); in the test on UACC-257 melanoma, 22.4%; in the test with M14 melanoma, 8.12% (active).
As to `O=C(Oc1ccc(CO[N+](=O)[O-])cc1)c1ccccc1`, the growth is -94.6% (active) with DU-145 prostate; -37.1% (active) in the test with K-562 leukemia; -69.9% (active) with MALME-3M melanoma; -80.6% (active) in the test with MDA-MB-231 breast; -86.2% (active) with RXF 393 renal; -84.8% (active) with SF-268 CNS. Moreover, the growth in the test with SF-295 CNS is -91.9% (active); in the test on SF-539 CNS it was -90% (active); with UACC-257 melanoma it was -78% (active); with M14 melanoma, -83% (active).
On to `CC1=C2[C@@H](CC1)[C@]1(C)O[C@@](C(C)C)(C[C@H]1OC(=O)CO)[C@H]2OC(=O)C1CC1c1ccccc1` (stereo not given in full), for which the growth in the test with DU-145 prostate was 100%; in the test with K-562 leukemia, 67.7%; with MALME-3M melanoma, 91.7%; in the test with MDA-MB-231 breast, 89.7%; in the test with RXF 393 renal it was 69.3%; with SF-268 CNS it was 76.2%. Besides, the growth is 67.4% in the test on SF-295 CNS, 101% in the test on SF-539 CNS, 88.8% in the test with UACC-257 melanoma and 88.3% in the test on M14 melanoma.
`COc1ccc(Cl)cc1Nc1nc(C(F)(F)F)ccc1C(=O)N/N=C/c1ccc(N(C)C)cc1`: the growth with DU-145 prostate is 117%; with K-562 leukemia it was 122%; in the test with MALME-3M melanoma, 92.2%; with MDA-MB-231 breast, 72.9%; in the test on RXF 393 renal it was 75.6%; in the test on SF-268 CNS it was 107%. In addition, the growth in the test with SF-295 CNS is 154%; in the test with SF-539 CNS it was 115%; in the test on UACC-257 melanoma it was 110%; with M14 melanoma, 81.3%.
Take `O=C(/C=C/c1ccccc1)c1cccs1`: the growth in the test with DU-145 prostate was 97.8% and 93.1%; in the test with K-562 leukemia it was 106% and 71.2%; with MALME-3M melanoma, 119%; in the test with MDA-MB-231 breast it was 111% and 109%; in the test with RXF 393 renal, 106% and 102%; with SF-268 CNS, 98.4% and 98.3%. Moreover, the growth is 97.7% and 95.1% in the test with SF-295 CNS; 105% and 111% in the test with SF-539 CNS; 96.3% and 106% with UACC-257 melanoma; 98.1% and 112% in the test on M14 melanoma.
With `COc1cc(/C=C2\C(=O)N(CCCCn3c4ccccc4c(=O)c4ccccc43)c3ccccc32)cc(OC)c1O`, the growth with DU-145 prostate was 60.4%; in the test on K-562 leukemia, 15.6%; with MALME-3M melanoma it was 66.3%; in the test on MDA-MB-231 breast it was 70%; with RXF 393 renal it was 70.5%; in the test on SF-268 CNS it was 60.1%. For the same molecule, the growth with SF-295 CNS is 84%; in the test on SF-539 CNS it was 64.3%; in the test with UACC-257 melanoma, 81.7%; in the test with M14 melanoma it was 52.3%.
